Rows were chosen to be rich in hits. Some 1.2% of all compounds tested hit in one or more screens of this group.
GLS inh: glutaminase GLS (human) inhibition | Potency, µM (series often up to 45.5 µM), for inactives: top-dose activity change, negative = inhibition, hits mostly inhibitors | 410,000 tested, 0.21% active | GLS enzymatic activity, qHTS titration | AID 624170 | O94925
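Two-point fluorescence kinetic (t0, 30 min RT) for hKGA; glutamate detected via glutamate oxidase–HRP–Amplex Red. Substrate: 1 mM L-glutamine solution; buffer 45 mM KH2PO4, pH 8.2.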
TrxR1 substrate: rat thioredoxin reductase 1 substrate activity; O89049; purified TrxR1 substrate turnover, NADPH consumption readout; Potency, µM (titrated, usually from 114 µM), without a hit: top-dose activity change, negative = substrate turnover; 390,000 tested, 0.01% active; further: nearly all actives have a fitted effect of over 50% in size
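Rat TrxR1, dispensed at 90 nM, was prereduced with 400 uM NADPH (final) for 5 min at ~22 deg C, then incubated with compound 15 min before 400 uM selenite. A first-read NADPH fluorescence drop versus no-compound background flagged substrates.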
TrxR1 inh: inhibitors of rat thioredoxin reductase 1; O89049; recombinant rTrxR1, NADPH fluorescence consumption, selenite substrate; Potency, µM (top dose mostly 114 µM), for inactives: top-dose activity change, negative = inhibition, actives largely listed as inhibitors; 390,000 tested, 1% active; further: nearly all actives have a fitted effect of over 65% in size
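Rat TrxR1 (90 nM in the dispensed reagent) was pre-reduced with 400 uM NADPH for 5 min at room temperature, then incubated with compound for 15 min. After 400 uM selenite was added, NADPH fluorescence (Ex 340/Em 450 nm) was followed for 8 min.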
mIDH1 inhibitor: human IDH1 R132H inhibition; O75874; IDH1-R132H enzyme, NADPH consumption, diaphorase/resazurin fluorescence; Potency, µM (doses to about 76.6 µM), without a hit: at the highest dose activity change, negative = inhibition, usual class: inhibitors; 390,000 tested, 0.093% active; AID 602179; further: nearly all actives have a fitted effect of over 65% in size
Target sequence (O75874 whole entry R132H, stated change not applied): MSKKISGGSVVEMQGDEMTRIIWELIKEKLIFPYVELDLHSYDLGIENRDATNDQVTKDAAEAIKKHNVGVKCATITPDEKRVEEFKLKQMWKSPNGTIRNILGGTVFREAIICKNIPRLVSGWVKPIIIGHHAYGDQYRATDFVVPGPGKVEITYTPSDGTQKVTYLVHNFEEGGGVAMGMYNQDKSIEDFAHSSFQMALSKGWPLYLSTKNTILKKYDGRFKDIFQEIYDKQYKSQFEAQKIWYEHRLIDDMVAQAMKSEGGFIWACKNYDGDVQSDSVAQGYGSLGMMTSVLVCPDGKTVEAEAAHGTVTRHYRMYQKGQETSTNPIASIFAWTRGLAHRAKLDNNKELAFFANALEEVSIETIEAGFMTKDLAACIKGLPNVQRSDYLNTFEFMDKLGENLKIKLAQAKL
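IDH1-R132H (0.5 ug/mL dispensed) in pH 7.5 Tris buffer was preincubated 30 min with compound, then given a substrate mix of 0.016 mM NADPH and 2 mM alpha-KG for 80 min at room temperature; remaining NADPH was read by diaphorase/resazurin fluorescence.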
* marks the source's active call; other numbers are inactive results; ? = inconclusive; . = no result shown; [ ] = dose if it differs, or a comment. The call rests on the fitted dose curve; in most records, active means well fitted curve in the direction sought with a large enough effect; inconclusive means small, poorly fitted or top-dose-only effect, or another doubt; inactive means no such curve, though single readings can be large; an effect the other way counts as inactive or inconclusive. On the % scale 0 is the no-effect control and ±100 the full control effect; potency means the concentration at half of the fitted maximal effect.

SMILES	GLS inh	TrxR1 substrate	TrxR1 inh	mIDH1 inhibitor
OCC1OC([S-])[C@H](O)C(O)C1O.[Au+] (stereo partly drawn)	11µM*	.	.	.
CCS(=O)(=O)CCSc1nc2ccccc2o1	-2%	10%	15%	-6%
CCc1nnc(NC(=O)c2ccc(-c3ccc(C(C)=O)cc3)o2)s1	1%	8%	14µM*	2%
CCN(CC)CCN(C)C(=O)c1[nH]c(C(F)(F)F)nc1-c1ccccc1	14%	.	.	.
O=C(COC(=O)c1ccc([N+](=O)[O-])o1)NC1CCCCC1	4%	-8%	16µM*	12%
C=CC1=CCN(S(=O)C(C)(C)C)[C@@H]1CCO (stereo partly drawn)	1%	10%	50µM*	12%
CCn1c(Cl)c(C=O)s/c1=N\S(=O)(=O)c1ccccc1	44%	-4%	1.4µM*	-12%
COc1cccc(-n2nc(C#N)c(Cl)cc2=O)c1	-6%	5%[57.1 µM]	4µM*	4%
COc1ccc(OC)c(C2=NOC(C(=O)NCc3ccco3)C2)c1 (stereo not drawn)	2%	4%	28µM*	4%
CCC(C)N(CC(=O)Nc1cccc(C)c1C)C(=O)CCl (stereo not drawn)	12%	0%[57.1 µM]	28µM*	-4%
O=C(N/N=C/c1ccc(N2CCOCC2)o1)c1cccc([N+](=O)[O-])c1	-2%	-11%	3.2µM*	8%
CCCOC(=O)N1CCN(/[N+]([O-])=N/Oc2ccc([N+](=O)[O-])cc2[N+](=O)[O-])CC1	.	-11%	11µM*	.
CC1CCN(c2nc3ccc(C(=O)NCc4ccccc4Cl)cc3s2)CC1	1%	1%	14%	-16%
Cc1c([N+](=O)[O-])cc(N2C(=O)C=CC2=O)cc1[N+](=O)[O-]	-19%	3%[57.1 µM]	3.2µM*	4%
COc1cc(/C=C(/C(=O)c2cccs2)c2nc3ccccc3[nH]2)ccc1O	19%	-11%[57.1 µM]	14µM*	-5%
CC1(C)CC(=O)C(C2C3=C(CC(C)(C)CC3=O)Oc3ccc4ccccc4c32)C(=O)C1 (stereo not drawn)	18%	-4%[57.1 µM]	-4%[57.1 µM]	2%
CCOC(=O)c1sc2nc3n(c(=O)c2c1C)CCC(C)CC3 (stereo not drawn)	-7%	8%	0%	2%
COC(=O)c1ccc2c(=O)n(CCCCCC(=O)NCCc3ccccc3)c(=O)[nH]c2c1	11µM*	-4%[57.1 µM]	-9%[57.1 µM]	11%
CC(OC(=O)Nc1ccccc1)C(=O)OC1CCCCC1 (stereo not drawn)	-11%	-5%	0%	5%
O=C(CSc1nnc(CNc2cccc(C(F)(F)F)c2)n1Cc1ccco1)NCc1ccco1	-1%	11%[57.1 µM]	16µM*	0%
OC1=C(O)c2nc3ccccc3nc21	29%	2%	1.3µM*	0%
CSc1ccc(-c2cc3c(c4c2ccn4C)C2CCC3O2)cc1 (stereo not drawn)	-4%	.	.	.
O=C1C(=O)N(CCN2CCOCC2)C(c2ccccn2)/C1=C(/O)c1ccccc1 (stereo not drawn)	5%	-5%	18µM*	9%
O=C1C(Cl)=C(N2CCCCCC2)C(=O)N1c1ccccc1Cl	1%	1%	23%	9%
COCCNC(=O)C1(C(F)(F)F)C/C(=C\CCO)CCCO1 (stereo not drawn)	.	3%	7%[57.1 µM]	.
SMILES	GLS inh	TrxR1 substrate	TrxR1 inh	mIDH1 inhibitor
COc1ccccc1N1CCN(C(=O)c2cc(-c3ccccc3)on2)CC1	-1%	-2%	13%	10%
Clc1ccc(CNc2ncnc3nc[nH]c23)cc1	.	6%	16%	.
Fc1ccc([C@@H]2Nc3ccccc3[C@@H]3C=CC[C@@H]32)cc1	3%	2%	28µM*	0%
CCOc1ccccc1N1C(=O)CC(Sc2n[nH]c(-c3ccccc3)n2)C1=O (stereo not drawn)	?	7%[57.1 µM]	1µM*	15%
CCOC(=O)c1sc(=NC(=O)c2c(F)cccc2F)n(C)c1C	18µM*	-8%	12%	4%
COc1cc(OC)c(/C=C/c2cc3ccccc3c[n+]2C)c(OC)c1	.	-15%	-23%	.
Cc1cccc(CS(=O)(=O)CC2Nc3ccc(C(=O)NCc4ccccc4)cc3NC2=O)c1 (stereo not drawn)	10µM*	11%	6%	2%
COc1ccc(CCNC(=O)CSc2ccc(-c3ccco3)nn2)cc1	-2%	13%	-46%	-7%
Cc1cccc(Cn2cnc3c(cnn3C(C)(C)C)c2=O)c1F	.	-8%	-1%	.
COCCN1C(=O)c2oc3ccccc3c(=O)c2C1c1ccc(C(=O)OC)cc1 (stereo not drawn)	7%	8%[57.1 µM]	17%[57.1 µM]	-7%
CCC(=O)NC(=S)Nc1c(C)cc(Br)cc1C	0%	3%	28µM*	14%
Cc1ccc(NC(=O)CN2C(=O)COc3ccc(S(=O)(=O)N4CCCC4)cc32)cc1C	2%	-2%	15%	0%
Cc1c(CC(=O)NCCCO)c(=O)oc2cc3c(cc12)CCC(C)(C)O3	-11%	384%	56µM*	-8%
Cc1ccc(NC(=O)CCNS(=O)(=O)c2ccc3c(c2)CCC(=O)N3)c(Br)c1	1%	5%[57.1 µM]	7%[57.1 µM]	0%
CCc1cccc(C)c1NC(=O)Cn1ncc2c3ccccc3n(Cc3ccccc3)c2c1=O	0%	9%	2%	-11%
Cc1ccc(O)c(NC2=C(Cl)C(=O)N(Cc3ccccc3)C2=O)c1	25%	-4%	10µM*	0%
N#C/C(=C/c1ccc(N2CCCCCC2)o1)c1cccc(F)c1	8%	-5%	?	4%
CC1(C)CC(=O)C2=C(C1)NC1=C(C(=O)c3ccccc31)C2c1ccccc1 (stereo not drawn)	3%	-12%	40µM*	-1%
Cc1cccnc1Sc1c([N+](=O)[O-])ncn1C	2%	6%[57.1 µM]	?	11%
NC1(c2ccc(-c3nc4ccn5c(=O)[nH]nc5c4cc3-c3ccccc3)cc2)CCC1	5%	163%	7%	.
CC1(C)Cc2c(c(-c3ccco3)nc3sc4c(NCCN5CCOCC5)ncnc4c23)CO1	16%	22%[57.1 µM]	-21%[57.1 µM]	-1%
Fc1ccccc1CN1CCN(c2ncccn2)CC1	-2%	4%[57.1 µM]	8%[57.1 µM]	23%
Cc1ccc(-n2nc(CO)c(C(=O)NCCCc3ccccc3)n2)cc1	-4%	-1%	1%	4%
COC(=O)N1C(=O)[C@](c2ccccc2)(C2CCCC2)N1C(=O)OC	1%	13%[57.1 µM]	?	0%
CN(CCO)c1cc(N2CCC3(CC2)OCCO3)c2nonc2c1[N+](=O)[O-]	2%	-33%	28µM*	7%
CCC(Sc1nc(C)cc(C)n1)C(=O)NC1=NN=C(c2ccc(C)cc2)CS1 (stereo not drawn)	-2%	2%[57.1 µM]	5%[57.1 µM]	46µM*
O=S(=O)(CCSc1ccccn1)c1nc2ccccc2s1	-3%	-3%	14µM*	6%

Compound activity: PubChem BioAssay, National Center for Advancing Translational Sciences (NCATS)
